Measurements: PubChem BioAssay AID1362 (SRMLSC, 2008)
About 4,000 (2.1%) of roughly 190,000 compounds were called active. No stated cut-off is given here; in the data, active means inhibition above about 58%; inactive means the rest, inconclusive results apart; tested in S. cerevisiae. What follows is part of a selection rich in actives, with near analogues and random picks from the rest.

Experiment: growth inhibition of WT strain, primary screen, mitochondrial fusion inhibitor project, WT and mutant strains, chemical genetic (AID 1362)
Details: mitochondrial fusion phenotypic screen, at 10 µM
[1] = WT strain, growth inhibition, stronger effect = higher value

| Structure (SMILES) | inhibition [1] | inhibition (mutant strain inhibition) |
| --- | --- | --- |
| O=C(CCN1CCCCC1)NCC(=O)Nc1ccc(Br)cc1C(=O)c1ccccc1 | 7.53% (inactive) | 1.33% |
| COc1ccccc1N=Nc1c(O)[nH]c(=S)[nH]c1=O | 4.7% (inactive) | 1.05% |
| COP(=O)(OC)C(NC(=O)c1ccc(C)cc1)C(Cl)(Cl)Cl (stereo not given) | 3.22% (inactive) | 7.65% |
| Cc1cc(C=C2C(=O)NC(=O)NC2=O)c(C)n1-c1ccncc1 | -0.16% (inactive) | -6.83% |
| CN1CCN(C(=S)SCC(=O)Nc2ccc(Cl)cc2C(=O)c2ccccc2)CC1 | 7.01% (inactive) | 6.59% |
| O=C(CN1CCCCC1)Nc1ccc(Br)cc1C(=O)c1ccccc1Cl | 74.3% (active) | 9.62% |
| CC(c1ccccc1)(c1ccccc1)c1ccncc1 | 26.6% (inactive) | 19.3% |
| CCCOC(=O)C1C2c3ccccc3C(c3ccccc32)C1C(=O)O (stereo not given) | -5.35% (inactive) | -6.76% |
| O=C(Cn1c(=O)n(CC2CS2)c2ccccc21)N1CCCCC1 (stereo not given) | 0.43% (inactive) | -0.1% |
| CCOC(=O)C1(CCc2ccccc2)CCN(Cc2ccco2)CC1 | 12.8% (inactive) | 4.98% |
| CC1=CC(=Cc2sc3ccccc3[n+]2C)C=C(C)O1 | 65.7% (active) | 63.1% |
| O=C(COC(=O)c1ccccc1)Nc1ccc(Cl)cc1C(=O)c1ccccc1 | 16.3% (inactive) | 10.6% |
| O=C(OCCN1CCOCC1)C1(c2ccccc2)CCCC1 | 8.37% (inactive) | 10.3% |
| CC(C(=O)Nc1ccc(Cl)cc1Cl)N1CC=C(c2ccccc2)CC1 (stereo not given) | 70.9% (active) | 1.22% |
| COP(=O)(NS(=O)(=O)c1ccccc1)OC | -9.16% (inactive) | -1.53% |
